# Shown are actives, neighbours in structure and some others; about 6.3% of the full set was active somewhere.
# TIM10 inh: TIM10 yeast growth inhibition; S. cerevisiae TIM10 strain growth, BacTiter-Glo luminescence, 24 h; inhibition, % at 10 µM; actives 1.4% (n = 330,000); AID 463195;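 active = inhibition of 40% or more at the single tested concentration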;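 note: wild-type TIM10 isogenic control strain grown at permissive 25 °C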
# tim23-1 inh: tim23-1 yeast growth inhibition; actives 1.3% (n = 330,000); S. cerevisiae tim23-1 growth, BacTiter-Glo luminescence, 24 h; inhibition, % at 20 µM;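 active = growth inhibition of the mutant yeast at or above 50%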;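 note: temperature-sensitive mutant grown at 25 °C; plate controls were DMSO-treated mutant yeast for no effect and medium wells lacking yeast for full effect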
# Mdm2 MdmX PPI: inhibitors of human Mdm2/MdmX interaction; SaOS-2 split-luciferase Mdm2/MdmX complementation, luminescence; inhibition, % at 8 µM; actives 3% (n = 330,000); AID 485346;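 active = inhibition of at least 50% at 8 µM in the primary screen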
# Target sequence (O15151 whole entry, looked up): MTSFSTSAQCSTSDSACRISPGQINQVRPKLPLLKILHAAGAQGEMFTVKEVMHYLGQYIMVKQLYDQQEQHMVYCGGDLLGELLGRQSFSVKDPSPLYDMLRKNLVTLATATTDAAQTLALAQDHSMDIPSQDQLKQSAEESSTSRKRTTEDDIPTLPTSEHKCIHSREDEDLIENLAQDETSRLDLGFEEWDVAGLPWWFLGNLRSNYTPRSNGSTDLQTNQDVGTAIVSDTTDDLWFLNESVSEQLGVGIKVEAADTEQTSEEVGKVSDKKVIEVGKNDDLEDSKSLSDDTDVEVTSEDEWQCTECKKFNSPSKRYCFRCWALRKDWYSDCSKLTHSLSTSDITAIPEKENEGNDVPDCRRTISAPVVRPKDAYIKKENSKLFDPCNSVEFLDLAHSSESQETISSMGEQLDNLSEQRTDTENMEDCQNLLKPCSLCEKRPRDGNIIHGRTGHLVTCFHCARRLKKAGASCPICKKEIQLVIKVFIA
# Target sequence (Q00987 whole entry, looked up): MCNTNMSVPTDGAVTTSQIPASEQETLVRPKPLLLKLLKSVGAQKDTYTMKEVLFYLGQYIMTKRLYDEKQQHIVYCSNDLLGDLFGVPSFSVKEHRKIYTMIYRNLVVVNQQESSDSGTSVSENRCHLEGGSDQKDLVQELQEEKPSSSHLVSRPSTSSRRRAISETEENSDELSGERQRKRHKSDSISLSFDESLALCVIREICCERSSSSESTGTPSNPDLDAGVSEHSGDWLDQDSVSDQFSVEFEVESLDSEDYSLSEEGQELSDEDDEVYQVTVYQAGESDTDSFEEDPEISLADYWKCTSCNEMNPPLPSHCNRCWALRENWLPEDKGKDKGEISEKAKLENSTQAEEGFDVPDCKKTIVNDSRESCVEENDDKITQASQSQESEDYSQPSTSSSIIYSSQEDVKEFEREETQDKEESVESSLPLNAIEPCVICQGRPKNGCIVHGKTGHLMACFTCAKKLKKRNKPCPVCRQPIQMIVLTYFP
# MPTP block: inhibitors of mitochondrial permeability transition pore; inhibition, % at 10 µM; AID 602449; actives 1.4% (n = 360,000); isolated mouse mitochondria, Ca2+ swelling absorbance, 30 min;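 active = inhibition of 50% or more, scaled per plate between neutral and stimulator controls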;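 note: 0% = DMSO wells given calcium and 100% = 1 mM EGTA wells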
# tim10-1 inh: growth inhibitors of tim10-1 mutant yeast. inhibition, % at 20 µM. S. cerevisiae tim10-1 ts strain growth, BacTiter-Glo, 24 h. actives 2.2% (n = 330,000). AID 463190;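 active = inhibition of at least 40%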;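 note: mutant grown at 25 °C; 0% = DMSO wells with yeast and 100% = wells holding no yeast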
# tim10-1 conf: tim10-1 yeast growth inhibition, confirmed; S. cerevisiae tim10-1 ts strain growth, BacTiter-Glo, 24 h; AID 463213; actives 56% (n = 7,400); inhibition, % at 20 µM; shares compounds with tim10-1 inh;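 active = inhibition of yeast growth at or above a set limit in either of two repeat tests at 20 µM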;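 note: tim10-1 mutant grown at permissive 25 °C to find synthetic lethal compounds; 0% = DMSO yeast wells and 100% = medium wells without yeast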
# * = called active by the depositor; · = no result given.
SMILES,TIM10 inh,tim23-1 inh,Mdm2 MdmX PPI,MPTP block,tim10-1 inh,tim10-1 conf
CCSc1nc2c(cnn2-c2ccc(C)cc2)c(=O)[nH]1,14,17,6,0,41*,-6
Cc1nn(-c2ccccc2)c(-c2ccccc2[N+](=O)[O-])c1CC#N,·,·,·,-1,·,·
O=C(NN=Cc1c(O)ccc2ccccc12)c1ccncc1,·,·,·,1,·,·
CC(CC(=O)Nc1ccc(C(N)=O)cc1)c1ccccc1 (stereo unspecified),11,6,-15,0,-6,·
CCCN1C(=O)S/C(=C\c2ccc(N3CCOCC3)o2)C1=O,35,23,10,-1,45*,48*
Cc1cc(OCc2cc(C(=O)NC(C)c3c(C)nn(C)c3C)no2)cc(C)c1Cl (stereo unspecified),8,32,-53,-1,46*,15
C=CCOC(=O)C1=C(C)NC(SCC(=O)N(CC)CC)=C(C#N)C1c1ccco1 (stereo unspecified),-12,7,20,-1,19,·
COc1ccc(NC(=O)C(c2ccncc2)n2c(=O)c(-c3ccccc3)nc3ccccc32)cc1 (stereo unspecified),·,·,·,3,·,·
CCCOc1ccc(N2C(=O)CC(N3CCC(O)(c4cccc(C(F)(F)F)c4)CC3)C2=O)cc1 (stereo unspecified),26,48,32,-2,56*,47*
CCOc1ccc(C(C)=O)cc1N1C(=O)C2C3C=CC(O3)C2C1=O (stereo unspecified),-4,-6,27,3,55*,23
CC1(C)Cc2c(c(-c3ccco3)nc3sc4c(NCCCO)ncnc4c23)CO1,16,26,21,0,16,·
O=C(CCC(=O)N1CCN(c2ccc(Cl)c(Cl)c2)CC1)c1ccccc1,10,23,29,0,42*,15
Cc1ccnc(NC(=O)c2ccccc2NC(=O)c2ccccc2)c1,12,41,4,-1,50*,33*
S=c1[nH]nc(-c2ccco2)n1/N=C/C=C/c1ccccc1,37,36,5,1,41*,30*
NC(=NC(=O)c1ccc(OCC(F)(F)F)nc1)c1ccccc1,15,34,-16,2,15,·
O=C(Oc1cccc2ccccc12)c1ccccc1,·,·,·,-1,·,·
CCn1c(=N)n(CC(=O)c2ccc(Cl)c(Cl)c2)c2ccccc21,8,25,-70,0,42*,10
O=C1NC[C@@H](CCCCN2CCN(Cc3ccccc3)C(=O)C2=O)N(Cc2ccccc2)C1=O,·,·,·,-1,·,·
CNc1sc(C(=O)c2ccc(F)cc2)c(N)c1-c1nc2ccccc2s1,35,42,-30,12,41*,23
CCc1ccc(NC(=S)N(Cc2ccccc2)Cc2ccccn2)cc1,34,36,30,-2,48*,35*
O=c1c2ccccc2nnn1CSc1ccc2c(c1)OCCO2,21,40,-99,0,42*,35*
O=C(Nc1ccc2c(c1)OCO2)c1cc(C2CCCCN2S(=O)(=O)c2cccs2)on1 (stereo unspecified),·,·,·,-1,·,·
O=C(N/N=C/c1ccccc1C(=O)O)c1ccccc1Br,11,5,0,0,13,·
COc1ccc(OC)c(NC(=O)c2cccc3c2C(=O)N(C2CCCCC2)C3)c1,25,29,24,0,54*,11
CC1=NN(C(N)=S)C(=O)C1N=Nc1c(C)cc(C)cc1C (stereo unspecified),37,7,-4,0,45*,26
SMILES,TIM10 inh,tim23-1 inh,Mdm2 MdmX PPI,MPTP block,tim10-1 inh,tim10-1 conf
Cc1cc(C)c2sc(NC(=O)c3ccc([N+](=O)[O-])o3)nc2c1,-1,24,17,4,56*,54*
CC(C(=O)N1CCN(c2ccc(Cl)cc2)CC1)c1ncc(C(F)(F)F)cc1Cl (stereo unspecified),32,30,7,47,43*,9
CCOC(=O)c1[nH]c2ccc(C)cc2c1N,3,5,-74,0,28,·
O=C(C1CCC1)N1CCN(c2ccnc3cc(Cl)ccc23)CC1,8,6,11,11,8,·
COc1ccc(S(=O)(=O)N2CCOC23CCN(S(=O)(=O)c2ccc(C)cc2)CC3)cc1,19,47,4,-1,46*,28
COC(=O)[C@]12CCCCC=C1N(Cc1ccco1)C(=O)[C@H](CC(=O)NCc1cccs1)C2,·,·,·,-2,·,·
COc1cc(C(c2c(C)[nH][nH]c2=O)c2c(C)[nH][nH]c2=O)ccc1OC(C)C,35,31,8,0,40*,42*
O=C(NCc1ccc2c(c1)OCO2)Nc1ccc(F)cc1,-3,-6,5,2,-12,·
CCCCc1ccc(S(=O)(=O)NC(=O)C2(C)CCN2C(=O)Cc2ccccc2)cc1 (stereo unspecified),·,·,·,0,·,·
N/C(=N\OC(=O)CCCOc1ccccc1)c1cccc(Br)c1,31,22,2,1,34,·
COc1ccc(-c2nc3c4ccccc4ccn3c2Cc2cccc(F)c2)cc1OC,·,·,·,0,·,·
Cn1c(N)c(C(=O)c2ccccc2)c(=O)n(C)c1=O,-13,-11,20,1,-19,·
Cc1nn(Cc2ccc(Cl)cc2)c(C)c1NC(=O)c1noc2c1CCCCC2,35,38,19,0,43*,44*
O=C(O)c1ccccc1-c1nc2cc(Cl)ccc2c(=O)n1O,0,-14,-9,1,-19,·
CCOC(=O)C1=NN(c2ccccc2)C(=O)/C1=C\c1ccc(N(C)C)cc1,13,24,8,8,40*,20
COc1ccc(C(OC(=O)c2ccco2)C(=O)NC2CCCCC2)cc1OC (stereo unspecified),-2,3,9,0,45*,1
CCCCCCCCN1C(=O)[C@H](CC(=O)NCc2ccc(OC)c(OC)c2)C[C@@]2(C(=O)OC)CCCCC=C12,·,·,·,0,·,·
CCOC(=O)Nc1ccc2c(CNC(C)c3ccccc3OC)cc(=O)oc2c1 (stereo unspecified),15,32,0,2,47*,22
COc1cc(NC(=S)Nc2ncccc2C)cc(OC)c1OC,27,20,23,1,37,·
CCCc1cc(C(=O)NNC(=S)NCc2ccccc2)cs1,34,17,3,-2,44*,29
CCOC(=O)c1cc(C)n(-c2ccc(OC)c(OC)c2)c1C,17,15,2,0,47*,10
COc1ccc(NC(=O)CN(C)C(=O)c2cn(-c3ccccc3)nc2-c2ccc(Cl)cc2)cc1,14,36,43,1,41*,20
Cc1ccc(C(=O)O/N=C2\CCSc3ccc(C)cc32)cc1,29,37,-10,1,40*,33*
Cn1nc(C(C)(C)C)cc1NC(=O)C1(C)CCN1C(=O)Cc1ccc(-c2ccccc2)cc1 (stereo unspecified),·,·,·,1,·,·
Cc1ccc(-c2c(C)cc3oc(=O)cc(-c4ccccc4)c3c2C)cc1,-7,30,6,0,3,·
CCCc1cc(-c2n[nH]c(=S)n2C(C)c2ccccc2)cs1 (stereo unspecified),14,45,-5,0,48*,19

# High-throughput results from PubChem.
